# Experimental data: PubChem BioAssay (NCI)
# Compounds without any hit were thinned out: in the full panel of roughly 83,000, 20% have a hit.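 Testing used 96-well plates and a 48-hour single-concentration exposure. Example: -40 means 40% of the starting cells died.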 Values without a mark were called inactive. Calls of active or inactive are those of the source. Rule for the calls: active = growth percent below 10; inactive = the rest.
# Tested on: HL-60(TB) leukemia
# Test: NCI-60 one-dose screen, 48 h (100 = growth as untreated, 0 = no growth, -100 = all killed)
# Conditions: 10 µM unless noted
row,SMILES,growth
1,C=C(C)[C@@H]1CC[C@]2(C)[C@H](C=CC3=C4C[C@@](C)(CO)CC[C@]4(C)CC[C@]32C)[C@@]1(C)CCCN,-58% (active)
2,C=C(C)[C@@H]1CCC[C@]2(C(=O)N3CCN(C)CC3)CC[C@]3(C)[C@@H](CC[C@@H]4[C@@]5(C)CC/C(=N\NC(=O)c6ccncc6)C(C)(C)[C@@H]5CC[C@]43C)[C@@H]12,82.8%
3,CC1(O)CCC2CC3OC3(C)CCC3OC3(C)CCC1C2(C)C (centres undefined),120%
4,O=C(CNC(=O)c1cccc2ccccc12)Nc1ccccc1Oc1cccc(O)c1,-24.1% [5 µM] (active)
5,COc1ccc(-n2nc(C(=O)NCC(=O)O)nc2-c2ccccc2)cc1,96.3%
6,Cc1ccccc1N=C(N)Nc1ccccc1C (tested in a mixture with another compound),-25% (active)
7,COc1ccc(/C=C/C(=O)c2ccc(Nc3ncnc4ccccc34)cc2)cc1OC,75.6%
8,COc1ccc(-c2ccc(NC(=O)Nc3ccc(Cl)c(C(F)(F)F)c3)c(C)n2)cc1,32.3%
9,C=C(NC(=O)[C@H](C(C)C)N(C)c1cccc2[nH]ccc12)C(=O)OC,109%
10,COc1ccc(C(=O)Cn2c(C(=O)c3ccc(Cl)cc3)nc3ccccc32)cc1,42.2%
11,C#CC[C@@H]1C[C@]2(C)[C@H]3CC[C@@H]4[C@H]5C(C(=C)C)CC[C@]5(C(=O)NCCCCCCCCN)CC[C@@]4(C)[C@]3(C)CC[C@H]2C(C)(C)[C@H]1OC(C)=O (some centres undefined),22%
12,O=C(Nc1ccc(I)cc1)c1cccc([N+](=O)[O-])c1O,9.44% (active)
13,COc1ccc(NC(=O)/C=C(C)/C=C/C=C(C)/C=C/C2=C(C)CCCC2(C)C)cc1,5.62% (active)
14,Clc1ncnc2scc(C3COc4ccccc4O3)c12 (centres undefined),102%
15,CC(C)c1ccc(Cn2ccc3c4c(N)nc(NC5CC5)nc4ccc32)cc1,-68.8% (active)
16,CCNC(=O)Oc1ccc[nH]c1=O,94.1%
17,O=C(Nc1ccc2c(c1)OCCO2)C(=O)c1c[nH]c2ccccc12,13.7%
18,O=C(O)c1ccc(N=CC(=O)c2ccc(-c3ccccc3)cc2)cc1,77.4%
19,O=C(CSc1nc2ccccc2[nH]1)Nc1cccc(Cl)c1,102%
20,CCN(CC)CCn1c(=O)c2cc(OC)c(OC)cc2c2ccc3cc4c(cc3c21)OCO4,3.79% (active)

row,SMILES,growth
1,COC(=O)c1nc(N)nc(C(=O)OC)c1C(=O)c1cccc2ccccc12,107%
2,CCCC(=O)NC(c1ccc2c(c1)OCO2)c1cc(Cl)c2cccnc2c1O (centres undefined),-19.5% (active)
3,Cc1ccc(N=Nc2c(N)nn(-c3ccccc3)c2N)cc1,17.5%
4,CCN(CC)Cc1cc(Nc2ccnc3ccc(OC)cc23)ccc1O,32.5%
5,CC(C)(C)CC(C)(C)Nc1c(-c2ccc(-c3ccccc3)cc2)nc2cnccn12,92.9%
6,CN1CCN(CCC(=O)Nc2cccc(-n3cc(-c4ccncc4)c(-c4ccc(Cl)c(O)c4)n3)c2)CC1,5.71% (active)
7,CC1NC(=S)NC(=O)/C1=C/c1cc(=O)oc2c1ccc1ccccc12 (centres undefined),102%
8,COc1ccc2c(c1)/C(=C/c1sc(=S)n(Cc3ccco3)c1O)C=N2,3.03% (active)
9,CCOC(=O)C1CSC(C)(C(=O)OCC)N1 (centres undefined),83.8%
10,Cc1ccc(C2CC(c3cccs3)=NN2c2ccc(S(N)(=O)=O)cc2)s1 (centres undefined),88.4%
11,COc1ccc2cc(-c3nc4ccc(C)cn4c3NCc3ccco3)c(=O)[nH]c2c1,67.5%
12,O=C(c1ccccc1)N(C(=S)NCCc1ccc(Cl)cc1)c1ccc(Cl)cc1,23%
13,CC(C)(C)n1cc(-c2ccnc(NCCCNS(=O)(=O)c3ccc(Cl)cc3)c2)c(-c2cccc(O)c2)n1,-46.1% (active)
14,CCOC(=O)c1c(C)c2c(n1C)CSc1cc(S(=O)(=O)c3ccccc3)c(=O)[nH]c1-2,25% [100 µM]
15,CCc1ccc(-c2nnc(COc3ccc(-c4nc5ccccc5[nH]4)cc3OC)o2)cc1,78.4%
16,O=C(Nc1nc(-c2ccccc2)nc2c1sc(=S)n2-c1ccccc1)C(F)(F)F,94.5%
17,CN(C)C1CN(C(=O)c2cc(-c3ccc4ncnc(N5CCc6cc(F)c(Cl)cc65)c4c3)cnc2N)C1,-1.16% (active)
18,O=C(c1ccccc1)N1N=C(c2ccc(-n3ccc(C(F)(F)F)n3)cc2)CC1c1ccc[nH]1 (centres undefined),93.3%
19,COc1ccc(/C=C/C(=O)c2c(O)c(C)c(O)c3c2OC2=CC(O)=C(C(C)=O)C(=O)[C@]23C)cc1,-34.6% (active)
